Screens as filed in PubChem.
PRC2 inh: EZH2/PRC2 methyltransferase inhibitors, primary screen, biochemical, DELFIA time-resolved fluorescence, single point | PRC2 H3K27 methylation, DELFIA TRF, 1 h | 57,000 tested, 0.35% active | Histone-lysine N-methyltransferase EZH2 (Homo sapiens), Q15910 | inhibition, % at 12.5 µM;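 active means mean inhibition of replicates at least 50% and every single replicate also reaching 50%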;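 further: dimethyl H3K27 on biotinylated H3 21-44 peptide detected by antibody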
Of the large screens only hits and unclear results are named; the others gave an inactive call. Many of the other results were omitted from the sample, so hits are more common in it than they were.

O=C(C[C@@H]1C[C@@H]2c3cc(NC(=O)c4cccnc4)ccc3O[C@@H]2[C@@H](CO)O1)NCc1ccccn1	none
O=C(N[C@@H]1CC[C@H](CC(=O)N2CCCCC2)O[C@H]1CO)c1ccccn1	none
C[C@H](CO)N1C[C@H](C)[C@H](CN(C)C(=O)Nc2ccc(F)cc2)Oc2ccc(NC(=O)Cc3cn(C)c4ccccc34)cc2C1=O	none
COC(=O)C(CC#Cc1ccc2c(c1)[C@]1(C(=O)N2)[C@H](C(=O)N2CCCCCCC2)[C@H]2C(=O)O[C@H](c3ccccc3)[C@H](c3ccccc3)N2[C@@H]1c1ccccc1OCCO)C(=O)OC	none
Cc1ccc(NC(=O)CSc2nc3ccccc3s2)cc1Cl	none
CCCCCCN(CCCCCC)C(=O)Cc1c(-c2ccc(F)cc2)[nH]c2ccccc12	none
O=C(C[C@H]1CC[C@@H](NC(=O)Nc2cccc(F)c2)[C@H](CO)O1)NCC1CC1	none
C[C@H]1CN([C@@H](C)CO)S(=O)(=O)c2ccc(Br)cc2O[C@H]1CN(C)Cc1cncnc1	none
CC(C)(C)OC(=O)N1CCC[C@H]1/C=N/NC(=O)c1ccccc1O	none
CC(C)C#Cc1cnc2c(c1)C(=O)N([C@@H](C)CO)C[C@H](C)[C@H](CN(C)C(=O)c1cccnc1)O2	none
O=C(OCc1ccccc1O[C@@H]1O[C@H](CO)[C@@H](O)[C@H](O)[C@H]1O)c1c(O)cccc1O[C@@H]1O[C@H](CO)[C@@H](O)[C@H](O)[C@H]1O	none
N#C/C(=C/c1ccc(O)c(O)c1)C(=O)Nc1ccccc1	none
O=C(NCCN1CCOCC1)[C@@]1(CCS(=O)(=O)c2ccccc2)N=C(c2ccc(OCCCO)cc2)O[C@H]1c1ccccc1	none
COc1c(O[C@@H]2O[C@H](C(=O)O)[C@@H](O)[C@H](O)[C@H]2O)cc2oc(-c3ccc(O)cc3)cc(=O)c2c1O	none
C=CCNC(=O)[C@H]1[C@@H]2C(=O)O[C@@H](c3ccccc3)[C@@H](c3ccccc3)N2[C@@H](c2ccccc2OCCO)[C@]12C(=O)Nc1ccc(C#Cc3ccc(OC)cc3)cc12	none
O=C(NCc1ccccc1)[C@@]1(Cc2ccccc2)N=C(c2ccc(OCCCO)cc2)O[C@H]1c1ccccc1	none
C[C@@H]1CN([C@H](C)CO)C(=O)c2cc(C#Cc3ccncc3)cnc2O[C@H]1CN(C)CC1CCOCC1	PRC2 inh 99.7
COc1cc(OC)cc(C(=O)Nc2ccc(OCC(=O)O)cc2)c1	none
Cc1noc(C)c1NC(=O)Nc1ccc2c(c1)C(=O)N([C@H](C)CO)C[C@H](C)[C@@H](CN(C)CC1CCCCC1)O2	none
CC(C)CC#Cc1cnc2c(c1)C(=O)N([C@@H](C)CO)C[C@H](C)[C@H](CN(C)C(=O)c1cccc(F)c1)O2	none
CCOC(=O)c1c(NC(=O)Cn2cnc3ccccc3c2=O)sc2c1CCCC2	none
Cc1ccc(C)c(N(CC(=O)Nc2cccc([N+](=O)[O-])c2C)S(C)(=O)=O)c1	none
COc1cc(O)c(CC=C(C)C)cc1C(=O)/C=C/c1ccc(O)c(CC=C(C)C)c1	none
CC(C)=CCN(CC#Cc1ccccc1)[C@H](CO)c1ccccc1	PRC2 inh 66.3
O=c1cc(-c2ccc(O)cc2)oc2c(C3OC(CO)C(O)C(O)C3O)c(O)c(C3OCC(O)C(O)C3O)c(O)c12 (configuration not stated)	PRC2 inh 99
O=C(C[C@@H]1C[C@H]2c3cc(NC(=O)c4ccc5c(c4)OCO5)ccc3O[C@H]2[C@@H](CO)O1)NCc1ccccn1	none
CCCN(C)C[C@@H]1Oc2cc(C#Cc3ccccc3F)ccc2S(=O)(=O)N([C@@H](C)CO)C[C@H]1C	none
CCCCOC(=O)c1ccc(N)cc1	none
O=C1CC(c2ccc(O)cc2)Oc2cc(O[C@@H]3O[C@H](CO)[C@@H](O)[C@H](O)[C@H]3O)cc(O)c21 (some centres not stated)	none
C[C@H]1CN([C@@H](C)CO)C(=O)c2cc(C#Cc3ccccc3)cnc2O[C@@H]1CN(C)CC1CCOCC1	none
CC(C)=CCc1cc(/C=C2\OC(=O)C(c3cc4c(cc3O)OC(C)(C)CC4)C2=O)ccc1O (configuration not stated)	PRC2 inh 78
C[C@H](CO)N1C[C@H](C)[C@H](CN(C)C)Oc2ccc(NC(=O)CCC(F)(F)F)cc2C1=O	none
O=C(Nc1ccc2c(c1)[C@@H]1C[C@@H](CC(=O)N3CCOCC3)O[C@H](CO)[C@@H]1O2)c1cccnc1	none
CCCC(=O)Nc1ccc2c(c1)OC[C@@H](C)N(C(=O)c1ccccn1)C[C@H](C)[C@@H](OC)CN(C)C2=O	none
N#C/C(=C\c1ccc(O)c(O)c1)C(=O)c1ccc(O)c(O)c1	PRC2 inh 93.5
C[C@@H]1CN([C@@H](C)CO)C(=O)c2cccc(NC(=O)C3CC3)c2O[C@H]1CN(C)C(=O)Nc1ccc(F)cc1	none
COc1ccc(S(=O)(=O)N(CC(=O)Nc2ccccc2F)C2CCCCC2)cc1Cl	none
C[C@@H]1CN([C@H](C)CO)C(=O)Cc2cc(NC(=O)c3ccncc3)ccc2O[C@@H]1CN(C)Cc1ccccc1	none
COc1ccc(OCc2nc3ccccc3n2Cc2ccccc2F)cc1	PRC2 inh 58.2
